Rows were chosen to be rich in hits. Some 2.6% of all compounds tested hit in one or more screens of this group.
Cardio protect – myocardial damage modulation in H9c2 cells; H9c2 cardiomyocytes, H2O2 injury protection, ATPLite, 2 h; protection from H2O2 cell death, % at 20 µM; 0.63% of 360,000 active; AID 588492;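 active = compounds giving at least 50% protection of heart cells from peroxide-induced death in the single-dose screen, raw or plate-pattern-corrected value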;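 note: 0% = DMSO wells with peroxide and 100% = DMSO wells without peroxide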
TAG inh – inhibitors of triacylglycerol accumulation; H9c2 cells, Nile Red lipid (TAG) fluorescence; cells loaded with 200 µM oleic acid; inhibition, % at 12.5 µM; 0.66% of 230,000 active;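 active = pattern-corrected inhibition of lipid staining of at least 50% with the nuclear-stain viability signal not falling by more than 50%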;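 note: 0% = DMSO wells and 100% = triacsin C control wells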
Jurkat NFkB inh – lowers PMA/ionomycin-induced NF-kB signal in Jurkat cells | PMA/ionomycin-induced NF-kB luciferase reporter, luminescence | inhibition, % at 4 µM | 0.53% of 330,000 active; in the data active = inhibition above about 50%
COUP-TFII inh – inhibitors of human COUP-TFII (NR2F2); P24468; HEK293T NGFI-A luciferase reporter, luminescence; inhibition, % at 8.6 µM; 0.7% of 370,000 active; AID 686940;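 active = inhibition above a per-plate cutoff, mean inhibition of test wells between control levels plus 3 SD, cut at about 38% in these data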;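 note: cells cotransfected with COUP-TFII expression vector driving the NGFI-A reporter; 0% = median of COUP-TF2 test wells and 100% = reporter-only cells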
Target sequence (P24468 whole entry, looked up): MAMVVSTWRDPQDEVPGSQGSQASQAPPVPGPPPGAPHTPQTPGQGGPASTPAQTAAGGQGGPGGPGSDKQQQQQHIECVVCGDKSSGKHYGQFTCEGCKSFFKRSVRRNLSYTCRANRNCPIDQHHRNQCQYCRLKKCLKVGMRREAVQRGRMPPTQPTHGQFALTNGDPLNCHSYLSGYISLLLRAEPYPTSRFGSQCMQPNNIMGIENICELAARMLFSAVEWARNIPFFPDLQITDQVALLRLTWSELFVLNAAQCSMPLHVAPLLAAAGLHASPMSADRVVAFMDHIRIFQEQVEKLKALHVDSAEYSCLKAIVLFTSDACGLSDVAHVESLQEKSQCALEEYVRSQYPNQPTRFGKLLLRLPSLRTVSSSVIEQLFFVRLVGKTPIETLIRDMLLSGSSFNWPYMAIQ
Gli-Sufu block – blocks Gli-Sufu signaling in a luciferase reporter; Sufu-KO-LIGHT fibroblasts, Gli luciferase reporter luminescence; inhibition, % at 5 µM; 0.74% of 340,000 active; AID 588413;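 active = inhibition above about 55%, limit read from the data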;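 note: 0% = DMSO-treated cells and 100% = wells with medium but no cells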
697 NFkB inh – lowers PMA/ionomycin-induced NF-kB signal in 697 B cells; 697 B-cell NF-kB luciferase reporter, 16 h; inhibition, % at 4 µM; 0.33% of 330,000 active; in the data active = inhibition above about 35%
Gli-Sufu confirm – confirmation of Gli-SUFU pathway antagonists | shares compounds with Gli-Sufu block | Sufu-KO-LIGHT cells, Gli luciferase reporter, luminescence | inhibition, % at 5 µM | 40% of 2,500 active;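 active = mean inhibition at 5 µM reaching about 45%, limit read from the data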;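 note: plate controls were DMSO-treated cells for no effect and wells lacking cells for full effect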
SufuKO cytotox – counter-screen for Gli-SUFU antagonists: cytotoxicity | Sufu-KO-LIGHT cells cytotoxicity, ATP luminescence | 32% of 2,500 active | AID 651994 | shares compounds with Gli-Sufu block | cytotoxicity, % at 5 µM;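 active = mean cytotoxicity at 5 µM above about 25%, limit read from the data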;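 note: cells exposed to compound overnight for roughly 16 to 18 hours; plate controls were DMSO wells with cells for no effect and medium without cells for full effect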
Wnt3a cs – Wnt3a reporter inhibition counter-screen | shares compounds with Gli-Sufu block | 20% of 2,500 active | Wnt-LIGHT cells, Wnt3a-driven luciferase reporter, luminescence | inhibition, % at 6.25 µM | AID 651995;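 active = mean inhibition above about 25%, limit read from the data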
H9c2 TAG conf – confirmation of triacylglycerol accumulation inhibitors. shares compounds with TAG inh. H9c2 lipid accumulation, Nile Red fluorescence; cells loaded with 200 µM oleic acid. inhibition, % at 12.5 µM. 71% of 990 active;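 active = mean inhibition across replicates of 40% or more; inactive = mean inhibition below 40%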;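 note: plate controls were DMSO only wells for no effect and Triacsin C treated wells for full effect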
VP16 Luc counter – VP16 inhibition counter-screen for COUP-TFII; shares compounds with COUP-TFII inh; HEK293 Gal4-VP16 luciferase reporter, luminescence; inhibition, % at 8.5 µM; 25% of 2,500 active; AID 687007; in the data active = inhibition above about 13%
NR2F2 inh conf – confirmation of human COUP-TFII (NR2F2) inhibitors. shares compounds with COUP-TFII inh. HEK293 NGFI-A luciferase reporter, luminescence. inhibition, % at 8.5 µM. 45% of 2,500 active;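 active = mean inhibition over three repeats above a set limit taken from the earlier primary screen, cut at about 38% in these data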;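 note: 100% = cells given the luciferase reporter alone without the COUP-TF2 vector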
Active calls of the source: *; nt = not tested or not shown; ! = not active in a repeat.

SMILES	Cardio protect	TAG inh	Jurkat NFkB inh	COUP-TFII inh	Gli-Sufu block	697 NFkB inh	Gli-Sufu confirm	SufuKO cytotox	Wnt3a cs	VP16 Luc counter	NR2F2 inh conf	others
O=C(C1CCN(c2cncnc2)CC1)N1CCCC1	nt	nt	nt	2.2	nt	nt	nt	nt	nt	nt	nt
O=C(c1ccc(F)cc1F)N1CCCN(c2nc(-c3ccccc3)ns2)CC1	-4.8	74.6*	10.8	6.5	2.1	0.4	nt	nt	nt	nt	nt	H9c2 TAG conf=2.4
CCN(CC)c1ccc(Nc2nc(N3CCOCC3)c3ccccc3n2)cc1	-17.0	nt	33.9	59.7*	66.5*	-47.0	61.8*	31.3*	8.2	7.6	43.0*
Cn1nc(-c2ccc(C(=O)N3CCN(Cc4ccccc4)CC3)cc2)c2ccccc2c1=O	-11.6	nt	10.1	33.3	53.0	-30.3	35.9	6.4	9.3	nt	nt
Cc1sc2ncnc(NCC3COc4ccccc4O3)c2c1C (stereo not drawn)	-19.2	nt	nt	76.0*	76.7*	nt	72.0*	34.1*	16.6	-3.5	61.6*
CCOC(=O)CSc1nnc(CSc2nc(C)cc(C)n2)n1Cc1ccco1	8.1	-24.0	-20.3	-6.5	2.9	-8.5	nt	nt	nt	nt	nt
Cc1nn(C)c(C)c1/C=C/C(=O)c1ccc(Cl)cc1Cl	-33.1	-24.9	37.3	47.0*	63.8*	-17.6	63.2*	22.8	-5.2	-9.2	38.2*
Cc1ccc(N/C(N)=N/c2nc(C)cc(C)n2)cc1	-7.2	nt	2.7	3.0	43.9	3.5	nt	nt	nt	nt	nt
COc1cccc(CC(=O)O[C@@H]2CCC[C@@]3(C(=O)N(Cc4ccccc4)c4ccccc43)[C@H]2NC(=O)CCc2ccccc2)c1	nt	nt	nt	-10.3	nt	nt	nt	nt	nt	nt	nt
C[n+]1c2n(c3ccccc31)N=C(c1ccc(-c3ccccc3)cc1)CS2	-23.1	0.6	43.4	70.4*	86.8*	12.3	89.0*	31.9*	11.6	8.0	64.6*
CC1CCCCN1CCNC(=O)c1cc2c(-c3ccccc3F)nn(C)c2s1 (stereo not drawn)	-29.3	32.2	-25.4	-11.4	3.3	-6.2	nt	nt	nt	nt	nt
COc1cccc(-c2cc(=O)c3cc(NC(C)=O)ccc3[nH]2)c1	4.5	63.4*	33.0	-12.3	-11.9	-10.6	nt	nt	nt	nt	nt	H9c2 TAG conf=33.9
CC(C)(C)c1ccc(C(=O)NCCOc2ccccc2F)cc1	-5.5	nt	-64.9	52.8*	55.1*	-150.8	74.2*	18.0	88.9*	-23.5	45.7*
COC(=O)C=C1CCC2C3CCC4=CC(=O)C(Br)CC4(C)C3C(=O)CC12C (stereo not drawn)	0.7	63.1*	nt	-2.5	4.7	nt	nt	nt	nt	nt	nt	H9c2 TAG conf=84.6*
Cc1ccc(OCC(O)Cn2c(=N)n(Cc3ccccc3)c3ccccc32)cc1 (stereo not drawn)	-21.2	nt	11.5	23.4	26.9	-45.7	nt	nt	nt	nt	nt
CCC(=O)N1CCc2cc(Br)cc(S(=O)(=O)N3CCC(C(=O)NC(C)(C)C)CC3)c21	-1.4	nt	17.6	-13.4	54.4	19.8	5.4	18.6	-39.4	nt	nt
CC(C)(C)c1ccc(C(=O)NNc2cc(N3CCCCC3)nc(N3CCCCC3)n2)cc1	-23.7	59.8*	-13.0	2.8	12.2	-5.0	nt	nt	nt	nt	nt	H9c2 TAG conf=35.9
CN(c1ncnc(N)c1[N+](=O)[O-])C1CCCCC1	-3.2	nt	22.3	26.9	-15.3	-18.0	nt	nt	nt	nt	nt
CCCCNc1c(-c2ccc(-c3ccc(C(C)=O)cc3)c(OC)c2)nc2cc(C)ccn12	-4.0	58.0*	-2.0	-11.8	-16.5	-32.8	nt	nt	nt	nt	nt	H9c2 TAG conf=41.2*
O=C(Nc1cccc(C(F)(F)F)c1)OCCCN1CCC2(CCC(c3ccccc3)CC2)C1=O (stereo not drawn)	nt	nt	nt	6.6	nt	nt	nt	nt	nt	nt	nt
O=c1[nH]c(/C=C/c2cccc3ccccc23)nc2ccccc12	7.6	19.7	-22.2	-14.1	-38.3	11.7	nt	nt	nt	nt	nt
C/C(=N\NC(=O)C1COc2ccccc2O1)c1ccc(C)o1 (stereo not drawn)	8.5	20.2	-4.5	14.9	5.2	5.9	nt	nt	nt	nt	nt
Cc1nn(-c2ccc(NC(=O)c3ccncc3)cc2)c(C)c1Cl	-12.6	nt	45.8	67.4*	56.4*	-3.2	45.4*	15.5	24.1	-6.4	58.0*
CN1C(=O)C[C@@](C#N)(C(=O)NCc2ccc3c(c2)OCO3)[C@H]1c1ccccc1	nt	nt	nt	-0.5	nt	nt	nt	nt	nt	nt	nt
O=C(NC1CCCCN(Cc2ccc(OC(F)(F)F)cc2)C1=O)c1ccc(F)c(F)c1 (stereo not drawn)	nt	nt	nt	8.5	nt	nt	nt	nt	nt	nt	nt
SMILES	Cardio protect	TAG inh	Jurkat NFkB inh	COUP-TFII inh	Gli-Sufu block	697 NFkB inh	Gli-Sufu confirm	SufuKO cytotox	Wnt3a cs	VP16 Luc counter	NR2F2 inh conf	others
CCOC(=O)c1ccc2c(c1)n(CCO)c(C)[n+]2CC	0.4	-31.1	-15.7	-1.5	-0.9	-2.4	nt	nt	nt	nt	nt
O=S1(=O)c2ccc(N3CCSCC3)cc2Oc2ccccc2CN1Cc1cn(Cc2ccc(Cl)cc2)nn1	nt	nt	nt	16.3	nt	nt	nt	nt	nt	nt	nt
O=C(NCC1CC1)c1onc(CSc2ccncc2)c1C(=O)NCC1CC1	6.7	50.3*	19.0	2.5	29.3	5.4	nt	nt	nt	nt	nt	H9c2 TAG conf=31.6
CCOC(=O)CSc1ncc(OC)c(=O)[nH]1	4.7	11.7	3.2	-5.0	5.4	1.9	nt	nt	nt	nt	nt
Cc1sc2ncnc(NCC(C)(C)N3CCOCC3)c2c1C	-34.5	-40.5	34.8	42.6*	64.4*	-36.8	58.5*	26.6*	20.9	4.1	44.1*
Nc1nc2ccccc2n1/N=C/c1ccc([N+](=O)[O-])s1	-17.6	nt	18.6	9.7	54.3	-28.2	52.6*	19.0	-117.8	nt	nt
CC(C)CN1C(=O)N2CCc3ccccc3C2CS1(=O)=O (stereo not drawn)	nt	nt	nt	-27.1	nt	nt	nt	nt	nt	nt	nt
CC1Cc2nc(SCC(=O)N3CCN(c4ccccc4)CC3)n(CCc3ccccc3)c(=O)c2S1 (stereo not drawn)	39.5	15.0	17.0	19.8	20.3	-9.0	nt	nt	nt	nt	nt
OC(c1ccccc1)(c1ccccc1)C1CCN(CCCOc2ccc(C(F)(F)F)cc2)CC1	nt	nt	nt	0.8	nt	nt	nt	nt	nt	nt	nt
COc1ccc(CNc2ncnc3sccc23)cc1	-22.1	nt	34.8	49.2*	61.1*	0.3	48.5*	37.4*	23.9	0.9	39.3*
O=C(NCc1nc2ccccc2[nH]1)c1ccc(Cl)c(S(=O)(=O)N2CCCC2)c1	3.9	nt	-7.0	-0.8	11.2	-14.6	nt	nt	nt	nt	nt
O=[N+]([O-])c1cccc(-c2nnc(C34CC5CC(CC(C5)C3)C4)o2)c1	19.1	nt	-8.8	4.4	77.0*	-1.2	10.7	7.3	-14.3	nt	nt
C=CCc1c(C)nc(-c2ccccc2)nc1N/N=C/c1ccncc1	-9.4	65.1*	-13.3	-37.3	-2.5	-10.3	nt	nt	nt	nt	nt	H9c2 TAG conf=27.6
CCOC(=O)CC[C@@]1(C(=O)OCC)C[C@@H](CC(=O)NCC23CC4CC(CC(C4)C2)C3)C(=O)N2CCCC=C21	nt	nt	nt	-4.3	nt	nt	nt	nt	nt	nt	nt

Compound activity as filed in PubChem BioAssay.
